Source: PubChem BioAssay
This excerpt belongs to a sample that is enriched for hits.
Dicer processing: blocks human Dicer maturation of pre-miR-21; Q9UPY3; cat-ELCCA pre-miR-21 Dicer processing, chemiluminescence; active compounds read high; z-score at 25 µM; hit rate 6% among 47,000; AID 1347074; in the data active = z-score above about 3, passing the limit was not always enough;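 note: higher signal means more uncleaved substrate so more Dicer inhibition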
Large screens that a line does not name were inactive; ! = not confirmed by another sample.

C=CCOC(=O)c1sc(N2C(=O)c3oc4ccc(F)cc4c(=O)c3C2c2ccc(F)cc2)nc1C (configuration not stated)	none
COc1ccc(-c2cc3nccc(-c4ccccc4O)n3n2)cc1	none
Nc1cc(Cl)ccc1C(=O)N1CCSCC1	none
Cn1ccnc1SCC(=O)Nc1nc2ccccc2s1	none
NC(Cc1c[nH]c2ccccc12)C(=O)O (configuration not stated)	none
O=C(O)c1cc(NCc2ccc3c(c2)OCO3)ccc1N1CCOCC1	none
CC1(C)OC(=O)C2(C(=O)O1)C1C3C4CC5C6C4C1C6C2C53 (configuration not stated)	none
CCOC(=O)c1cnn(-c2ccccc2)c1NC(=O)CN1CCOCC1	none
CCOC(=O)c1sc(N2C(=O)c3oc4ccc(C)cc4c(=O)c3C2c2ccc(OC)cc2)nc1C (configuration not stated)	none
FC(F)(F)c1ccc(SCc2ccc(Cl)cc2)nc1	none
CC1CC(C)(C)N(C(=O)Nc2cccc(Cl)c2)c2ccccc21 (configuration not stated)	Dicer processing 6.6
CSc1c(C#N)c(-c2cccs2)nn1C	none
CC1Oc2ccc(C(=O)c3cc4ccccc4o3)cc2N(C)C1=O (configuration not stated)	none
Cc1ccc(S(=O)(=O)NNC(=O)c2c(-n3c(C)ccc3C)sc3c2CCCC3)cc1	none
COc1ccc(-c2noc(-c3cccs3)n2)cc1	Dicer processing 3.9
CN(C)c1ccc(NC(=O)c2cccs2)cc1	Dicer processing 3.2
Oc1ccc(Cl)cc1-c1ccnc2cc(-c3ccccc3)nn12	Dicer processing 9.3
CCCCCOc1ccc(C2c3c(oc4ccccc4c3=O)C(=O)N2c2nccs2)cc1 (configuration not stated)	none
COc1ccc(Nc2nc3ccccc3c(=O)s2)cc1	none
O=C(Nc1cnc2ccccc2c1)c1ccncc1	Dicer processing 3.15
O=C1c2oc3ccccc3c(=O)c2C(c2cccc(O)c2)N1Cc1ccccc1Cl (configuration not stated)	none
O=C(Oc1ccccc1)c1cc([N+](=O)[O-])cc2c1-c1ccc([N+](=O)[O-])cc1C2=O	none
COc1ccc2[nH]cc(CCNC3CC(=O)N(c4ccc(Br)cc4)C3=O)c2c1 (configuration not stated)	Dicer processing 3.5
OCCNc1ncnc2ccccc12	none
Cc1[nH]c2ccccc2c1C(=O)CN1CCN(Cc2ccc3c(c2)OCO3)CC1	Dicer processing 3.34
CN(C)c1ccc(C2(c3ccc(N(C)C)cc3)OC(=O)c3ccccc32)cc1	none
O=S(=O)(Nc1cccnc1Oc1ccc(Cl)cc1)c1ccc(Cl)cc1	none
CCOC(=O)c1ccc(C#Cc2ccc3c(c2)CC(C)(C)CS3)nc1	none
CCCOC(=O)C1C2C=CC3(CN(C4CCCC4)C(=O)C13)O2 (configuration not stated)	none
O=C(CCCN1CCN2CCCCC2C1)c1ccc(F)cc1 (configuration not stated)	none
O=c1c(Cc2ccccc2)c(O)c2ccccc2n1-c1ccccc1	Dicer processing 4
CCCCCCCCC(=O)Nc1nc2c(s1)CCc1cc(OC)ccc1-2	none
OCCSc1ccc(Oc2ccc(SCCO)cc2)cc1	none
COc1ccc(OCCNC(=O)NS(=O)(=O)c2ccc(C)cc2)cc1	none
CCSc1cc(C(F)(F)F)c(C(=O)N(C)Cc2c(OC)cccc2OC)cn1	none
CCOC(=O)c1c(CN(CC)CC)oc2ccc(OC)cc12	none
O=S(=O)(c1cc(Br)c(Br)s1)N1CCCCC1	none
Cc1c(C)c(C)c(S(=O)(=O)NCCCN2CCCCC2C)c(C)c1C (configuration not stated)	none
COC(=O)c1c(NC(=O)Nc2cccc(Cl)c2)sc2c1CCCC2	Dicer processing 3.4
COc1ccc(-c2nnsc2NC(=O)c2ccccc2CO)cc1	none
CC(C)(CC(=O)O)CC(=O)NCc1csc2ccccc12	Dicer processing 4.45
COc1ccc(O)c(C2=NN3C(C2)c2cc(Cl)ccc2OC3c2ccncc2)c1 (configuration not stated)	none
CCOC(=O)N1CCC(N/C=C(\C#N)S(=O)(=O)c2cccnc2)CC1	none
CC(C)(C)c1ccc(N2C(=O)CC(C/C=C/c3ccccc3)C2=O)cc1 (configuration not stated)	Dicer processing 4.65
CCOC(=O)c1cnn2c1NC(c1ccc(C(C)C)cc1)CC2C(F)(F)F (configuration not stated)	none
Cc1ccccc1C1Nc2ccccc2NC2=C1C(=O)CC(c1ccccc1)C2 (configuration not stated)	none
Cc1ccc(C2C3=C(Nc4c2c(=O)n(C)c(=O)n4C)c2ccccc2C3=O)cc1 (configuration not stated)	none
CSC1=C(C#N)C(=O)NC(c2ccc(Cl)cc2Cl)S1 (configuration not stated)	none
Cc1nn(-c2ccccc2)nc1C(=O)Nc1cccnc1Oc1ncnc2cc(Cl)ccc12	none
COc1cccc2c1OC(c1ccncc1)N1N=C(c3ccccc3O)CC21 (configuration not stated)	none
CC(C)(C)n1nc(C2CC2)c(Br)c1NC(=O)c1ccccc1Cl	none
O=C(CC1(O)C(=O)N(CCc2ccccc2)c2ccc(Cl)cc21)c1cccs1 (configuration not stated)	Dicer processing 4.2
CC1=C(C(=O)OC(C)C)C(c2cccc(OCc3ccccc3)c2)n2ncnc2N1 (configuration not stated)	none
CSC(N)=Nc1ccc(Cl)cc1	Dicer processing 3!
COc1ccc(/C=C2/N=C(c3ccccc3)N(Cc3ccc(F)cc3)C2=O)cc1	Dicer processing 3.9
CCN(C(=O)c1ccc([N+](=O)[O-])o1)c1ccccc1	none
Cc1nn2c(=O)c(NC(=O)c3ccc(Cl)cc3)cnc2s1	none
CCOC(=O)c1cnn(-c2ccc(NS(=O)(=O)c3cc(C(F)(F)F)cc(C(F)(F)F)c3)cc2)c1C(F)(F)F	none
Cn1cc(Br)c(/C=N/Nc2ccccn2)n1	none
Cc1cc(C)c2c(n1)sc1c(=O)n(-c3cccc(Cl)c3)c(=O)[nH]c12	none
CC1CCN(C(=O)Cn2cc(C(=O)C3CCCCC3)c3ccccc32)CC1	none
Nc1cccc(C(=O)CC2(O)C(=O)Nc3ccc(Br)cc32)c1 (configuration not stated)	none
CC(C)SC(=NC#N)S/C=C/C(=O)c1ccc(Cl)cc1	none
O=C1c2ccncc2C(=O)N1c1ccc(F)cc1F	none
CC(C)(C)C(=O)NC(=S)Nc1ccc(C(F)(F)F)cc1	none
Cc1ccc2oc(-c3ccco3)c(O)c(=O)c2c1	none
O=C(NCC(c1ccccc1)c1c[nH]c2ccccc12)C(F)(F)F (configuration not stated)	none
O=c1c(Cc2ccccc2)c(O)c2cccc3c2n1CCC3	none
Cc1cccc(NC(c2ccc(O)cc2)c2ccc3ccc(C)nc3c2O)n1 (configuration not stated)	none
C#CCSc1nc(CCC)c(CC=C)c(=O)[nH]1	none
COc1ccc(Br)cc1[C@@H]1Nc2ccc(C(=O)O)cc2[C@@H]2C=CC[C@@H]21	none
O=C(CSc1nc2ccccc2nc1N1CCOCC1)N1CCN(C2CCCCC2)CC1	none
COc1ccc2cc(-c3ccn[nH]3)ccc2c1	none
COc1ccc(C2=NN(C(=O)CCCC(=O)O)C(c3ccc(F)cc3)C2)cc1OC (configuration not stated)	Dicer processing 3.8
c1ccc(NCc2ccc3c(c2)OCO3)cc1	none
CC[n+]1c(/C=C/c2ccc(N(C)C)cc2)sc2ccccc21	none
